The campaign covered roughly 65,000 compounds. About 2,100 (3.2%) showed an effect of 50% or more. The median lay at about -52%. What follows is part of a selection rich in strong results, with near analogues and random picks from the rest.
test system: Plasmodium falciparum; assay: Screen against P. falciparum Asexual Blood Stage (ABS), at 5uM; format: functional, Dd2; conditions: tested at 5 uM

Row | SMILES | INHIBITION [%]
1 | CCN(CC)c1nc2ccsc2c(=O)n1CCC(=O)NCc1ccco1 | -83
2 | COc1ccc(CN2CCOCC3(CCN(C4CCOCC4)C3)C2)cc1 (centres undefined) | 61
3 | COc1ccc2c(ccn2CC(=O)NC[C@@H]2CCCN3CCCC[C@H]23)c1 | -57.3
4 | c1ccc(COc2ccccc2CNC2CCc3ncnn3C2)cc1 (centres undefined) | 69.4
5 | CCOc1ccccc1C1CCCN1 (centres undefined) | -8.92
6 | CCN1CCC(CNS(=O)(=O)N2CCc3ccccc3C2)C1 (centres undefined) | 53.9
7 | Cc1cc(C)c2nc(C)c(C(=O)N3CCC(N4CCCC4)CC3)cc2c1 | -39.3
8 | Cc1nnc(N2CC[C@H]3C[C@H](C(=O)N4CCOCC4)O[C@H]3C2)s1 | -42.1
9 | Cc1cc(C)cc(CN2CCN(Cc3cc(C#N)n(C)c3)CC2=O)c1 | 18.4
10 | OC(CNCCn1cccn1)c1cccc(Br)c1 (centres undefined) | 64.3
11 | Cc1ccc(CS(=O)(=O)NCc2ccco2)cc1 | -31.4
12 | COc1ccc(CN2CCC(O)(CN3CCCCC3)C2)c(C)c1 (centres undefined) | 67.6
13 | O=C(CCc1ccsc1)NCC1CCN(Cc2cccs2)CC1 | 59.5
14 | Cc1cc(C)c2nc(C3CC3)cc(C(=O)N3CCCC3C(N)=O)c2c1 (centres undefined) | -98.6
15 | CC(C)(C)C(=O)N1CCC2(CNS(=O)(=O)c3cnccc3O2)C1 (centres undefined) | -18.2
16 | CC1CCCCN1CCNC(=O)c1ccn(-c2ccc(F)cc2)n1 (centres undefined) | 34.6
17 | Cc1cc(C(=O)NCCN2CCCC(C)C2)nn1C (centres undefined) | -67.5
18 | Cc1cc(F)ccc1-c1ccccc1CC1CNCCNC1=O (centres undefined) | 49.3
19 | COc1cccc(-c2noc(C3CCN(Cc4ccccc4F)C3)n2)c1 (centres undefined) | -118
20 | OC1(CN2CCCCC2)CCN(c2cc(C(F)(F)F)ccn2)C1 (centres undefined) | 39.2
21 | CN1CCN(C2CCN(CCOc3cccc(Cl)c3)CC2)C1=O | -9.24
22 | COc1ccc(CCN(C)C2CCCN(Cc3noc(C)n3)C2)cc1 (centres undefined) | 60.6
23 | CN(C)CCNC(=O)c1ccc2ccc(N(C)CC3CC3)n2c1 | 19.9
24 | Cc1nc(CN2CCN(c3nc4c(s3)c(C)nn4C)CC2)cs1 | -145
25 | Cc1nc(NCCCn2cccn2)c2c(n1)c(C)nn2C | -54.6
26 | Cc1cccc(-c2nc(N)nc3c2CN(C(=O)c2cc(C)n[nH]2)C3C)c1 (centres undefined) | 32.2
27 | c1cc(CNCc2cccc3c2OCCCO3)cc(Cn2cncn2)c1 | 48.9

Row | SMILES | INHIBITION [%]
28 | COc1cccc(CN2CCCC2c2cccc(F)c2)c1OC (centres undefined) | 55.4
29 | COc1ccc(C)c(NC(=O)NCc2ncnn2C)c1 | -80.2
30 | CNc1cc(N2CCCC2CNCc2ccco2)ncn1 (centres undefined) | -103
31 | COc1ccc(-c2ccccc2CN)c(OC)c1 | 60.2
32 | CCC(CN1CCCC1)n1cncc1-c1cnn(-c2ccc(F)cc2)c1 (centres undefined) | 43
33 | CO[C@H]1CN(C(=O)OC(C)(C)C)CC1NCc1ccco1 (some centres undefined) | -47.8
34 | Cc1cccc(Cn2cc(Br)c(NS(C)(=O)=O)n2)c1 | -96.25
35 | Cc1[nH]c(=O)[nH]c(=O)c1CN1CCCC(CCc2ccc(F)cc2F)C1 (centres undefined) | 52
36 | CSCc1cc(F)ccc1CNC(=O)N1CCCC(CO)C1 (centres undefined) | -126
37 | CCCNC(c1cccnc1)c1ccc(F)c(C)c1 (centres undefined) | 57.9
38 | Fc1ccc(C(NCc2nnc(-c3ccco3)o2)C2CCC2)cc1 (centres undefined) | -32.2
39 | Cc1nc(N2CCCC2)nc2c1CN(C(C)C)CC2 | -36.3
40 | CCc1ccc(CN(C)C(=O)c2cnc3c(c2)nc(N)n3CC)nc1 | -20.9
41 | OC(CN1CCN(CC2CCCCC2)CC1)c1ccccc1 (centres undefined) | 3.94
42 | O=C1CC[C@H]2[C@H](CCN2C(=O)C2CCOC2)N1Cc1ccncc1 (some centres undefined) | -87.6
43 | Cc1ccc(CN2CC[C@H]3OCC[C@@H](C(=O)N4CCCCO4)[C@@H]3C2)o1 | -9.16
44 | COC(=O)COc1cc(NCc2c(C)noc2C)c(Cl)cc1C | -49.6
45 | Cc1nnc(SCCCNc2cc(C3CC3)ncn2)s1 | -39.6
46 | COc1ccc(CNCCc2cc(F)cc3c2OCOC3)cc1OC | 21.3
47 | Cc1ccc(CN(Cc2c[nH]cn2)C2CC(C)(C)NC(C)(C)C2)o1 | -50.8
48 | COc1c(CNC2CCc3ccccc32)c(C)nn1C (centres undefined) | 33.9
49 | COCC1CC2(CCN(C(=O)c3ccco3)CC2)CN1C(C)C (centres undefined) | 24.5
50 | O=C(CNC(=O)c1cnccn1)Nc1ncc[nH]1 | -51.8
51 | CN(C)C(=O)c1cn[nH]c1C1(C)CCCN(Cc2ccccn2)C1 (centres undefined) | -73.2
52 | COCC1c2nnn(C)c2CCN1C(=O)COc1ccccc1OC (centres undefined) | -85.8
53 | CCc1cnc2c(c1Nc1ccc(C)c(F)c1)c(=O)n(C)c(=O)n2C | 41.1
54 | CC(C)CCC(=O)NC(C)c1nnc2n1CCCCC2 (centres undefined) | -147
